GALR2 antag = GALR2 (human) receptor antagonism; O43603; GALR2-expressing cells, antagonist mode; inhibition, % at 4 µM; 140,000 tested, 0.39% active; AID 828; in the data active = inhibition above about 27%;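 note: cells stimulated with galanin 1-16 at roughly its EC80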
Target sequence (O43603 whole entry, looked up): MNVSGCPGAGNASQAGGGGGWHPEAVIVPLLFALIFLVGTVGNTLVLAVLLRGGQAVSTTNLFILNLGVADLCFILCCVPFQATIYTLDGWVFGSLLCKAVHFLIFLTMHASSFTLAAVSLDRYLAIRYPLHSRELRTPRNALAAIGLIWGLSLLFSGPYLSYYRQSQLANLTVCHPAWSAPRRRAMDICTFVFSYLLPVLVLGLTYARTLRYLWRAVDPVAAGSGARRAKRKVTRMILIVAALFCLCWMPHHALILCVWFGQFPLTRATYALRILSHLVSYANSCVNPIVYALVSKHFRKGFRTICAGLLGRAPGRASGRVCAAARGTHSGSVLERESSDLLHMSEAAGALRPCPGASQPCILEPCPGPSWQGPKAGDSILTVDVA
GALR2 ag = GALR2 (human) receptor agonism; O43603; GALR2-expressing cells, agonist activation read-out; activation, % (no concentration beside the values); 140,000 tested, 0.48% active; AID 803; in the data active = activation above about 5%, passing the limit was not always enough
PostGolgi yeast = growth inhibition of a yeast mutant, post-Golgi transport screen | post-Golgi transport phenotypic cell assay | inhibition, % at 10 µM | 98,000 tested, 0.9% active | AID 739;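 note: yeast cells grown in 1536-well plates; yeast grown about 18 h at 30C before absorbance read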
S1P2 antag = antagonists of human S1P2 receptor. cell-based S1P2 antagonist assay, inhibition at 5 uM. 97,000 tested, 0.21% active. AID 736. inhibition, % at 5 µM. O95136; in the data active = inhibition above about 45%;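 note: CRE beta-lactamase reporter cells expressing human S1P2 stimulated with S1P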
S1P2 ag = agonists of human S1P2 receptor. S1P2-expressing cell line, agonist reporter read-out. activation, % at 4.5 µM. 97,000 tested, 0.46% active. AID 729; in the data active = activation above about 16%
PostGolgi ctrl = growth of the yeast control strain, post-Golgi counter-screen | efflux-deficient yeast background strain, growth absorbance A615, 16 h | inhibition, % at 10 µM | 98,000 tested, 5% active | AID 738
Numbers stand for hits. This excerpt belongs to a sample that is enriched for hits. Cut-off read from the data, not from the text of the source, unless noted: active = inhibition above about 30%; inactive = the rest.

For CCOc1ccc(CNC(=S)N/N=C\c2ccc([N+](=O)[O-])cc2)cc1 the results were GALR2 antag inactive, GALR2 ag inactive, PostGolgi yeast inactive, S1P2 antag inactive, S1P2 ag inactive and PostGolgi ctrl 40.
COC(=O)c1ccc(/C=C(\C#N)C(=O)NC(C)c2ccccc2)cc1 (configuration not stated) was read as GALR2 antag inactive and GALR2 ag inactive.
Screening O=C(COn1nnc2ccc(Cl)cc21)NC12CC3CC(CC(C3)C1)C2 returned GALR2 antag inactive, GALR2 ag inactive, PostGolgi yeast inactive, S1P2 antag inactive, S1P2 ag inactive and PostGolgi ctrl 52.3.
`COc1ccc(/C=N/OCC(=O)N(Cc2ccc(OC)cc2)c2ccccc2C(=O)O)cc1` gave GALR2 antag inactive and GALR2 ag inactive.
`NNC(=O)[C@H]1C[C@@H]1c1ccccc1` gave GALR2 antag inactive and GALR2 ag inactive.
Screening CC(=O)NC(Cc1ccc(F)cc1)C(=O)N1CCN(C(=O)NCc2ccccc2)CC1 (configuration not stated) returned GALR2 antag inactive, GALR2 ag inactive, PostGolgi yeast inactive, S1P2 antag inactive, S1P2 ag inactive and PostGolgi ctrl inactive.
`CC(C)OCCCNC(=O)CCN1C(=O)COc2ccccc21` gave GALR2 antag inactive, GALR2 ag inactive, PostGolgi yeast inactive and PostGolgi ctrl inactive.
`Cc1ccc(C)c(NC(=O)/C(C#N)=C/c2ccc(Sc3nncn3C)c([N+](=O)[O-])c2)c1` gave GALR2 antag inactive and GALR2 ag inactive.
CC1=NOC(=O)/C1=C\c1ccc(-c2ccc(Cl)cc2Cl)o1 was read as GALR2 antag inactive, GALR2 ag inactive, PostGolgi yeast 60, S1P2 antag inactive, S1P2 ag inactive and PostGolgi ctrl 35.
For CCOc1cc(C)cc2oc(=O)cc(-c3ccccc3)c12 the results were GALR2 antag inactive, GALR2 ag inactive, PostGolgi yeast inactive, S1P2 antag inactive, S1P2 ag inactive and PostGolgi ctrl 32.2.
For Cc1ccc(CSc2ncccc2C(=O)O)cc1 the results were GALR2 antag inactive, GALR2 ag inactive, PostGolgi yeast inactive, S1P2 antag inactive, S1P2 ag inactive and PostGolgi ctrl inactive.
`CN1CCN(c2ccc(NC(=O)c3cccc(OCc4ccccc4)c3)cc2)CC1` gave GALR2 antag inactive, GALR2 ag inactive, PostGolgi yeast inactive, S1P2 antag inactive, S1P2 ag inactive and PostGolgi ctrl 39.
Screening C/C(=N\NC(=O)c1ccn(C)n1)c1cccc(NC(=O)c2ccncc2)c1 returned GALR2 antag inactive and GALR2 ag inactive.
`Cc1cc(=O)oc2cc(OCCSCCN3CCOCC3)ccc12` gave GALR2 antag inactive, GALR2 ag inactive, PostGolgi yeast inactive, S1P2 antag inactive, S1P2 ag inactive and PostGolgi ctrl 31.9.
`CCCn1c(=O)c2ccccc2n2c(SCC(=O)c3ccc(CC)cc3)nnc12` gave GALR2 antag inactive, GALR2 ag inactive, PostGolgi yeast inactive, S1P2 antag inactive, S1P2 ag inactive and PostGolgi ctrl inactive.
For COc1ccccc1NC(=O)c1nn(-c2cccc(C(F)(F)F)c2)ccc1=O the results were GALR2 antag inactive, GALR2 ag inactive, PostGolgi yeast inactive, S1P2 antag inactive, S1P2 ag inactive and PostGolgi ctrl inactive.
For C=CCN(c1ccc(C(=O)N2CCCC2)cc1)S(C)(=O)=O the results were GALR2 antag inactive, GALR2 ag inactive, PostGolgi yeast inactive, S1P2 antag inactive, S1P2 ag inactive and PostGolgi ctrl 38.7.
`O=C(NCCc1ccc(Cl)cc1)C1CCC(CNc2c(N3CCCCC3)c(=O)c2=O)CC1` (configuration not stated) gave GALR2 antag inactive and GALR2 ag inactive.
`O=C(NCc1ccc2c(c1)OCO2)c1cccc(S(=O)(=O)N2CCCCC2)c1` gave GALR2 antag inactive, GALR2 ag inactive, PostGolgi yeast inactive, S1P2 antag inactive, S1P2 ag inactive and PostGolgi ctrl 30.9.
Screening COc1ccc(-c2noc(-c3cc4ccccc4oc3=O)n2)cc1 returned GALR2 antag inactive, GALR2 ag inactive, PostGolgi yeast inactive, S1P2 antag inactive, S1P2 ag inactive and PostGolgi ctrl inactive.
COc1ccc(C(=O)C(CO)Oc2ccccc2OC)cc1OC (configuration not stated) was read as GALR2 antag inactive, GALR2 ag inactive, PostGolgi yeast inactive, S1P2 antag inactive, S1P2 ag 19 and PostGolgi ctrl inactive.

Source: PubChem
